Potency data for 13 compounds are collected here from PubChem BioAssay (NCATS).

Molecules are shown by their SMILES. Results filed as inconclusive are left out. A call without a number means that no potency is given here. Activity calls are given as the source filed them. Calls come from the whole dose curve; as a rule, active = well fitted inhibition curve with a large enough effect; inconclusive = small, poorly fitted or top-dose-only effect; inactive = no such curve, though single readings can be large or run the other way.
Potency is the fitted concentration of half-maximal effect.

The nature of the assay: Primary fluorescence-based thiol-reactive (MSTI) qHTS assay for identification of artifact compounds. (AID 1845221). Note: nearly all actives have a fitted effect of over 65% in size. To be noted: MSTI thiol-reactivity probe, 1 h; series mostly up to 53.8 µM. In outline:
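Thiol-reactive compounds detected by quenching of 4 uM MSTI fluorescence (525/598 nm) after 1 h room-temperature dark incubation in PBS pH 7.4, 2% DMSO. qHTS titration; percent inhibition Hill-fitted against Acetyl-MSTI/MSTI controls.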
Consider `CC(C)c1ccc2c(c1)C(O)CC1C(C)(CO)CCCC21C` (stereo not drawn), for which the Potency entry was “inactive”.

As for `C=C1CCC2C(C)(C(=O)O)CCCC2(C)C1CC/C(C)=C\CO` (stereo not drawn), the Potency result was “inactive”.

`COc1cccc(OC)c1-c1cc(C(=O)N[C@@H](CC(C)C)C(=O)O)nn1-c1ccnc2cc(Cl)ccc12`: the Potency result was “inactive”. To `O=C(/C=C/c1ccccc1)O[C@@H]1[C@@H](CO)O[C@@](CO)(O[C@H]2O[C@H](CO)[C@@H](O)[C@H](O)[C@H]2O)[C@H]1O` belongs 2.92 µM (active); to `CCOC(=O)COc1ccc2c(c1)C[C@@H](NC[C@H](O)c1cccc(Cl)c1)CC2`, “inactive”.

`O=C(O)CCc1c(C(=O)O)[nH]c2cc(Cl)cc(Cl)c12`: the Potency result was “inactive”. As to `CCN=C1N[C@@H]2[C@@H](O)[C@H](O)[C@@H](CO)O[C@@H]2S1`, the Potency result is “inactive”. In the case of `C[C@@H]1O[C@@H](O[C@H]2[C@@H]3C=CO[C@@H](O[C@@H]4O[C@H](CO)[C@@H](O)[C@H](O)[C@H]4O)[C@@H]3[C@@]3(CO)O[C@@H]23)[C@H](OC(=O)/C=C/c2ccc(O)cc2)[C@H](O)[C@H]1O`, the Potency was 3.54 µM (active). On to `CC(=O)N[C@H](Cc1c[nH]c2ccccc12)C(=O)OCc1cc(C(F)(F)F)cc(C(F)(F)F)c1`, for which the Potency entry is “inactive”.

Take `CC1(C(=O)O)CCCC2(C)C3CC4C5CC3(CCC12)CC45C` (stereo not drawn): the Potency result was “inactive”.

`CC(C)[C@@](O)(c1ccc2cc(OC(F)F)c(OC(F)F)cc2c1)c1cn[nH]n1`: the Potency entry was “inactive”. In the case of `CC(C)C1(O)C=C2C(=O)CC3C(C)(C(=O)O)CCCC3(C)C2CC1` (stereo not drawn), the Potency result was “inactive”. Turning to `C=C1[C@H](OC(C)=O)[C@H]2[C@@H](OC(=O)c3ccccc3)[C@@H](C)C[C@]2(O)[C@@H](OC(C)=O)[C@H](C)/C=C/C(C)(C)C(=O)[C@H](OC(C)=O)[C@H]1OC(C)=O`, the Potency entry was “inactive”.
